CYP2C19 inhib: inhibitors of human CYP2C19 | CYP2C19 Supersomes, luciferin-H EGE luminescence, 30 min | actives 21% (n = 96,000) | inhibition, % at 5 µM;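 active = CYP2C19 inhibition above a set limit at 5 µM in the primary screen, cut at about 50% in these data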;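 also: plate controls were negative control wells for no effect and 2.5 mM tranylcypromine positive control for full effect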
CYP2C9 act: increases human cytochrome P450 2C9 activity; P11712; recombinant CYP2C9, luciferin-H conversion, luminescence; stronger effect = higher value; factor 1 = untreated enzyme, 0 = blocked; activation factor at 5 µM; actives 1.4% (n = 96,000); AID 1024;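 active = activation factor of 2 or more for CYP2C9 at a 5 µM dose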;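 also: 0 = sulfaphenazole-blocked wells and 1 = vehicle-only wells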
Target sequence (P11712 whole entry, looked up): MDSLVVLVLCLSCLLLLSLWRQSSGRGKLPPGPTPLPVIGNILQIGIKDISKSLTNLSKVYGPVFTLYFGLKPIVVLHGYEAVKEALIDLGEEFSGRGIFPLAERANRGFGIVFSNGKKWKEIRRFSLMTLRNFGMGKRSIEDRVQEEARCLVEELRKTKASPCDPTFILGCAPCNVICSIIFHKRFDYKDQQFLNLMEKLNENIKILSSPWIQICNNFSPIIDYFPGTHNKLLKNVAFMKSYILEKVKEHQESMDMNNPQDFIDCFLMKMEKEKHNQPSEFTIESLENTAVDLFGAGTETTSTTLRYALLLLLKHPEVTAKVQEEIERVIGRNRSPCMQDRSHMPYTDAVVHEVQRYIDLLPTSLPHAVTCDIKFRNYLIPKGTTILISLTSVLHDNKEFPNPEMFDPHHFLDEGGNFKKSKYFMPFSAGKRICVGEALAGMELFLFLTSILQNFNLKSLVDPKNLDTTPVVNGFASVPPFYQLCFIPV
CYP2C9 inhib: blocks human cytochrome P450 2C9; P11712; CYP2C9 Supersomes, luciferin-H conversion, luminescence; inhibition, % at 5 µM; actives 20% (n = 96,000); AID 777;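 active = blocking of liver enzyme CYP2C9 beyond about 50% at 5 µM, limit read from the data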
PTK2B oligo ant: Pyk2 (human) oligomerization antagonism; Q293 cells, Pyk2 FERM NanoBiT luminescence; stronger effect = lower value; z-score (the deposit names both 25 µM and 10 µM); actives 0.83% (n = 99,000);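 active = Z-score of -3 or lower, scaled per plate to the spread of control and sample wells; inactive = z-score above -3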;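 also: negative z-score means lost luminescence so less FERM oligomerization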
CYP2C19 activ: increases human CYP2C19 enzyme activity. 96,000 tested, under 10 active. activation factor at 5 µM. recombinant CYP2C19, luciferin-H EGE luminescence; stronger effect = higher value; 0 = fully inhibited enzyme, 1 = untreated enzyme;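 active = activation factor of at least 2 at 5 µM in the primary screen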;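 also: 0 = wells with 2.5 mM tranylcypromine and 1 = vehicle-only wells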
The depositor's hits bear a star; . = no result shown. In the library only some 28% were active in any assay of this set; here they are far more common.

SMILES | CYP2C19 inhib | CYP2C9 act | CYP2C9 inhib | PTK2B oligo ant | CYP2C19 activ
Cc1ccc(CNC(=O)c2oc3ccc(S(=O)(=O)N4CCC5(CC4)OCCO5)cc3c2C)cc1 | 44 | 0.3 | 65* | -0.83 | 0.6
COC(=O)c1c(NC(=O)Cc2cccs2)sc(C(=O)N2CCCCC2)c1C | . | . | . | -1.3 | .
Cc1ccc2c(c1)cc(CN(Cc1ccc3c(c1)OCO3)S(=O)(=O)c1ccccc1)c1nnnn12 | 80* | 0.3 | 69* | -1.2 | 0.2
COc1ccc(NC(=O)c2cc(Cl)ccc2NC(=O)c2ccco2)c(OC)c1 | 73* | 0.1 | 94* | -1.7 | 0.3
CCOC(=O)Cc1csc(NC(=O)c2ccncc2)n1 | 78* | 0.4 | 56* | 0.93 | 0.2
CCOC(=O)c1cnc2c(C#N)c(C)nn2c1C | 20 | 1 | -4 | -0.55 | 0.8
CC1(C)CC(=O)C(C=Nc2ccc(O)cc2)=C(O)C1 | -2 | 1.7 | -68 | -0.69 | 1
Clc1ccc(CSc2nnc(-c3sccc3-n3cccc3)o2)cc1 | 34 | 0.5 | 46 | -3.2* | 0.7
Cc1onc(-c2ccccc2)c1C(=O)Nc1nc(-c2cc(F)ccc2F)cs1 | -11 | 1.1 | -14 | 0.84 | 1.1
Cc1ccccc1-c1ccc(Nc2ccc(N3CCOCC3)cc2)nn1 | 35 | 0.4 | 58* | 0.03 | 0.6
O=C(Nc1ccc(OC(=O)c2ccncc2)cc1)c1ccncc1 | 7 | 0.7 | 34 | 0.94 | 0.9
COc1cc(CNc2ncn[nH]2)cc(Br)c1OC | 36 | 0.8 | 16 | -0.4 | 0.6
O=C(CN1CCN(c2ccccn2)CC1)Nc1ccc(Oc2ccccc2)cc1 | 22 | 0.5 | 53* | -0.2 | 0.8
COc1ccccc1N1CCN(C(CNC(=O)c2ccc3c(c2)OCO3)c2cccnc2)CC1 (stereo unspecified) | 27 | 0.6 | 39 | 4 | 0.7
CCOC(=O)C1=C(C)Nc2nc(SCc3cccnc3)nn2C1c1ccc(OC)cc1 (stereo unspecified) | 26 | 0.3 | 66* | . | 0.7
Cc1cc(=O)oc(C)c1C(=O)OCC(=O)c1ccc2ccccc2c1 | 63* | 1 | 4 | 0.57 | 0.4
CCc1ccc(N2CC(C(=O)NCc3ccco3)CC2=O)cc1 (stereo unspecified) | . | . | . | 0.29 | .
CCN(CC)CCCn1c(C)cc2c(c1=O)C(c1ccc(OC)c(OC)c1OC)C(C#N)=C(N)O2 (stereo unspecified) | . | . | . | 0.81 | .
O=S(=O)(c1cccc(F)c1)N1CCN(Cc2ccc3c(c2)OCO3)CC1 | 91* | 0.1 | 86* | -0.12 | 0.1
CCOc1ccc(Cn2c(O)cc(=O)[nH]c2=O)cc1 | . | . | . | -0.2 | .
O=C(Nc1ccc2c(c1)OCO2)c1cccc(Cl)c1 | 70* | 0.8 | 22 | -0.25 | 0.3
COc1ccc(S(=O)(=O)NC2CCCC2)c(Cl)c1Cl | 98* | 0.5 | 54* | -1.1 | 0
CC1Cc2ccccc2N1C(=O)CSc1nnc(Cn2nnc3ccccc32)n1C (stereo unspecified) | 13 | 1 | -4 | 1.7 | 0.9
CCSCCOC(=O)C1=C(C)NC(=O)NC1c1ccccc1 (stereo unspecified) | 32 | 1 | 4 | . | 0.7
COc1ccc(-c2nnc(SCC(=O)NCc3cccs3)n2CC(C)C)cc1 | 51* | 0.3 | 65* | 0.83 | 0.5
SMILES | CYP2C19 inhib | CYP2C9 act | CYP2C9 inhib | PTK2B oligo ant | CYP2C19 activ
COc1ccc(C2C(C(=O)N3CCOCC3)CCC(=O)N2c2cc(OC)c(OC)c(OC)c2)cc1 (stereo unspecified) | . | . | . | 0.72 | .
Cc1csc(NC(=O)COc2ccc3c(C)cc(=O)oc3c2)n1 | 2 | 1.3 | -28 | 0.42 | 1
O=C(Nc1ccc(Cc2ccc(NC(=O)C3CC3)c(O)c2)cc1O)C1CC1 | 13 | 0.3 | 70* | 0.26 | 0.9
CCn1c(SCC(=O)Nc2nccs2)nnc1-c1ccccc1 | 92* | 0.5 | 52* | 0.06 | 0.1
CC(Sc1nc2ccccc2[nH]1)C(=O)Nc1ccc2c(c1)OCCO2 (stereo unspecified) | 29 | 0.4 | 64* | -0.07 | 0.7
C=CCOc1ccccc1/C=N/O | 6 | 1 | -4 | 0.48 | 0.9
Cn1c(=O)c2c(nc(Sc3n[nH]c(N)n3)n2Cc2ccccc2Cl)n(C)c1=O | 54* | 0.8 | 15 | 0.66 | 0.5
CC(C)SCc1nc2ccccc2[nH]1 | 39 | 1.1 | -8 | 0.15 | 0.6
CCn1cc(NC(=O)Nc2ccccc2C(=O)OC)c(C(N)=O)n1 | -9 | 1 | -2 | 2 | 1.1

Bioassay records deposited in PubChem by Sanford-Burnham Center for Chemical Genomics.
